Data on 16 compounds can be found in PubChem BioAssay (EPA / NIEHS).

Calls of active or inactive are those of the source. Rule for the calls: active = hit-call score of the fitted dose curve at least 0.9, where 1 is the maximum; inactive = score below 0.9.

The nature of experiment [1]: ATG_CRE_CIS: Attagene CIS-FACTORIAL HepG2 Assay for human cAMP Responsive Element (CRE) binding protein 3 (AID 2282926). The settings on record: HepG2 CRE cis-reporter, Attagene multiplexed mRNA; actives raise or lower the signal. The method, boiled down: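 Capillary electrophoresis of 6-FAM-labelled, HpaI-digested PCR products quantified reporter transcripts. These came from HepG2 transiently transfected with cis-element reporters and exposed to test chemicals for 24 hours, with DMSO defining baseline activity.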

Experiment [2] addresses CCAAT/enhancer-binding protein beta (Homo sapiens) (UniProt P17676). In words: ATG_C_EBP_CIS: Attagene CIS-FACTORIAL HepG2 Assay for human CCAAT/Enhancer Binding Protein (C/EBP) beta (AID 2282927). To be noted: HepG2 Attagene cis-factorial transcription factor reporter; actives raise or lower the signal. The method, boiled down: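 RT-PCR/capillary electrophoresis fluorescence of reporter mRNA, 24 h post-dose, in HepG2 cells carrying transfected cis-promoter reporter units. Bidirectional curve fitting against DMSO baseline captures gain or loss of signal.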

Experiment [3] is described as follows: ATG_CMV_CIS: Attagene CIS-FACTORIAL HepG2 Assay for human CMV (Internal Marker) (AID 2282928).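 Note: endpoint acts as a background internal control marker rather than a target.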 To be noted: HepG2 CMV promoter reporter, transcription factor profiling; actives raise or lower the signal. An outline of the steps: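 Fluorescence intensity of RT-PCR-derived reporter fragments, resolved by capillary electrophoresis, gives the signal. HepG2 liver cells bearing transfected cis-element reporters were treated 24 h; activity in either direction was fit relative to DMSO-treated controls.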

Experiment [4] is described as follows: ATG_DR4_LXR_CIS: Attagene CIS-FACTORIAL HepG2 Assay for human Liver X Receptor (LXR), DR4 submotif (AID 2282929). To be noted: HepG2 Attagene DR4 cis-reporter, mRNA transcription; actives raise or lower the signal. The method, boiled down:
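Measures endogenous transcription factor activity via a DR4-driven reporter transcript in human HepG2 cells. Compounds incubated 24 h; mRNA quantified by RT-PCR and capillary electrophoresis, analysed as gain or loss of signal versus DMSO.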

The target of experiment [5] is Aryl hydrocarbon receptor (Homo sapiens) (UniProt P35869). The experiment can be described thus: ATG_Ahr_CIS: Attagene CIS-FACTORIAL HepG2 Assay for human Aryl Hydrocarbon Receptor (Ahr) (AID 2282930). The settings on record: HepG2 AhR cis-factorial reporter transcription; actives raise or lower the signal. The method, boiled down:
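HepG2 cells transiently transfected with cis-element-driven multiplexed reporter transcription units; endogenous transcription factor activity measured as reporter mRNA 24 h after dosing. RT-PCR, 6-FAM labelling, HpaI digestion, capillary electrophoresis; bidirectional fitting versus DMSO baseline.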

Experiment [6] in a line: ATG_AP_2_CIS: Attagene CIS-FACTORIAL HepG2 Assay for human Activator Protein 2 (AP-2) (AID 2282932). To be noted: HepG2 AP-2 cis-reporter, Attagene transcription factor profiling; actives raise or lower the signal. The method, boiled down: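 Cells (HepG2) transfected with promoter-driven reporter constructs, treated 24 h. Total RNA reverse-transcribed, reporter cDNA PCR-amplified, FAM-labelled by primer extension, digested, resolved by capillary electrophoresis. Activity fitted both directions versus DMSO.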

The nature of experiment [7]: ATG_BRE_CIS: Attagene CIS-FACTORIAL HepG2 Assay for human Bone Morphogenetic Protein (BMP) Response Element (BRE) (AID 2282933). The settings on record: HepG2 BMP response element reporter, Attagene transcription factor profiling; actives raise or lower the signal. The method, boiled down: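 Endogenous transcription factor activity at a BMP response element was monitored in transfected HepG2 cells 24 h after dosing. Fluorescent RT-PCR products were resolved by capillary electrophoresis, and activity was fitted in both directions versus DMSO.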

Experiment [8] deals with Transcription factor E2F1 (Homo sapiens) (UniProt Q01094). The experiment can be described thus: ATG_E2F_CIS: Attagene CIS-FACTORIAL HepG2 Assay for human E2F Transcription Factor 1 (AID 2282935). To be noted: HepG2 Attagene cis-reporter, E2F reporter RNA transcripts; actives raise or lower the signal. An outline of the steps: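 First, HepG2 cells were transfected with reporter transcription units. Next, they were dosed for 24 h. Then RNA was isolated, converted to cDNA, PCR-amplified, FAM-labeled, HpaI-digested and analyzed by capillary electrophoresis.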
Transcription factor E2F1 (Homo sapiens), sequence (Q01094 whole entry, looked up): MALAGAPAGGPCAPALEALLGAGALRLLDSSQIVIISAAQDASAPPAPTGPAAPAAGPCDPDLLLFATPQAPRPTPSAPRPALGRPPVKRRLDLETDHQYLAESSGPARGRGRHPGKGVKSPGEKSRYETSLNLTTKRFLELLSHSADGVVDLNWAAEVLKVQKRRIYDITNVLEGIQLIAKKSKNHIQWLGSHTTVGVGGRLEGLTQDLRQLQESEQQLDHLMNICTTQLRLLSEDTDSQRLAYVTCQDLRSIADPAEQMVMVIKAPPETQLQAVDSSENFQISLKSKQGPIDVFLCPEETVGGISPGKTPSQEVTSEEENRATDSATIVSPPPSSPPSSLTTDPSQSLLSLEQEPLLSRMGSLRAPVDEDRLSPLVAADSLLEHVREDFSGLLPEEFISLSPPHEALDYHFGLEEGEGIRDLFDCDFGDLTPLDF

The target in experiment [9] is Retinoic acid receptor alpha (Homo sapiens) (UniProt P10276). The experiment can be described thus: ATG_DR5_RAR_CIS: Attagene CIS-FACTORIAL HepG2 Assay for human Retinoic Acid Receptor Alpha (RARE), DR5 submotif (AID 2282934). To be noted: HepG2 Attagene cis-factorial RARE DR5 reporter, mRNA; actives raise or lower the signal. The method, boiled down: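 HepG2 cells transiently transfected with multiplexed reporter units under cis (DR5 RARE) promoters, so endogenous transcription factor activity is measured. After 24 h compound exposure, reporter mRNA is quantified by RT-PCR with fluorescent labelling and capillary electrophoresis; bidirectional fitting versus DMSO.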
Retinoic acid receptor alpha (Homo sapiens), sequence (P10276 whole entry, looked up): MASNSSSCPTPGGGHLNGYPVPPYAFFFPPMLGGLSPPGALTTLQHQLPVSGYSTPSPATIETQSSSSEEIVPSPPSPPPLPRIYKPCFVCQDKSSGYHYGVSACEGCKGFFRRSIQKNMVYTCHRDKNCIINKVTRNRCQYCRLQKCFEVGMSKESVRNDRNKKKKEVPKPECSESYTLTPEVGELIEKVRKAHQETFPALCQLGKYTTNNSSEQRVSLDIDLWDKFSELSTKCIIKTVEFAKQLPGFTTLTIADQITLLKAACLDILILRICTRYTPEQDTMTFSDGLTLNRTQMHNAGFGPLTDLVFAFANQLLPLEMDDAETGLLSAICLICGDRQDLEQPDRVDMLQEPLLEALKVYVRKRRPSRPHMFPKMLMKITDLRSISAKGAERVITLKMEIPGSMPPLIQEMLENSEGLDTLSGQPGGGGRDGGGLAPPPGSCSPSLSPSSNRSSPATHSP

CCAAT/enhancer-binding protein beta (Homo sapiens), sequence (P17676 whole entry, looked up): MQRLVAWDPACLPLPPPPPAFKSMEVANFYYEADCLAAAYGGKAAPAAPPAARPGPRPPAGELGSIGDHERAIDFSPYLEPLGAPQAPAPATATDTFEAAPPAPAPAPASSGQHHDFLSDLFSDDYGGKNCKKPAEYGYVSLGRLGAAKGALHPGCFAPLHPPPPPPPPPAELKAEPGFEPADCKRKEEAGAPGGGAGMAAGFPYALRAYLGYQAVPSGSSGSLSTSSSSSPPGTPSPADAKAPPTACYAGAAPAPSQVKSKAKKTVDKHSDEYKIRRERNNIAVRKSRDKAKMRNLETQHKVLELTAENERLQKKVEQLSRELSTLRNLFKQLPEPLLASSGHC
Aryl hydrocarbon receptor (Homo sapiens), sequence (P35869 whole entry, looked up): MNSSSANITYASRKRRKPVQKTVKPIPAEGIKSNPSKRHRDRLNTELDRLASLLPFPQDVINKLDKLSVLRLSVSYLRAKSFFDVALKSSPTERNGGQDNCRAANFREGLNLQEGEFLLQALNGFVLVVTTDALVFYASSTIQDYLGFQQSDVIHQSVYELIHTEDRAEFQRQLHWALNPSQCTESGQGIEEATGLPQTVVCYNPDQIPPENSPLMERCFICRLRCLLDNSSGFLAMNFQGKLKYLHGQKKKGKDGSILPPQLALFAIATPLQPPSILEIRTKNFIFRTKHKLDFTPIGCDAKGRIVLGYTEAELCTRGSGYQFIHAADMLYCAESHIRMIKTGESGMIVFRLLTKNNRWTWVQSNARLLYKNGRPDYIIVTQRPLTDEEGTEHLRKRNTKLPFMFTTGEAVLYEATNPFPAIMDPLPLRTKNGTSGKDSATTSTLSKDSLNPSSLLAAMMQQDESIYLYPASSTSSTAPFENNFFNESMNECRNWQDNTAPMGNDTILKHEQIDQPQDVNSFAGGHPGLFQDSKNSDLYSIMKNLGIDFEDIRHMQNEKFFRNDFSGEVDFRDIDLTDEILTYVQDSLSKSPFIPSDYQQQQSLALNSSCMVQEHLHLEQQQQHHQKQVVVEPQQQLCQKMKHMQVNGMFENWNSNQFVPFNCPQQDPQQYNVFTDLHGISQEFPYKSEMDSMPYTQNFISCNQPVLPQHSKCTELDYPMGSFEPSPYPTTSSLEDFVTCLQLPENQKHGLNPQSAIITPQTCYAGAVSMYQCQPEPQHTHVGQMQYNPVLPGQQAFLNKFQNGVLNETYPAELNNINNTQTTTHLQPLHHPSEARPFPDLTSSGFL

Consider `COc1cc(C(C)(C)C)c(O)c(C(C)(C)C)c1`, for which the call in [1], in experiment [2], in experiment [3], in [4], in [5] and in [6] was inactive. The outcome in [7] and in experiment [8] was inactive.

For `NC(=O)NC1NC(=O)NC1=O` (stereo not drawn), the result in [1], in [2], in experiment [3], in [4], in experiment [5] and in experiment [6] was inactive. The compound was called inactive in [7] and in [8].

Regarding `FC1(F)C(F)(F)C(F)(F)C2(F)C(F)(C1(F)F)C(F)(F)C(F)(F)C1(F)C(F)(F)C(F)(F)C(F)(F)C(F)(F)C12F` (stereo not drawn), the compound was classed as inactive in experiment [1], in experiment [2], in experiment [3], in experiment [4], in experiment [5] and in [6]. The result in experiment [7] and in experiment [8] was inactive.

Consider `NC(=O)Nc1ccc(Cl)cc1`, for which the result in [1], in experiment [2], in [3], in [4], in [5] and in experiment [6] was inactive. Also, the compound was classed as inactive in experiment [7] and in experiment [8].

Take `OCCN1CCNCC1`: the compound was classed as inactive in experiment [1], in experiment [2], in experiment [3], in [4], in experiment [5] and in [6]. In addition, the compound was called inactive in experiment [7] and in experiment [8].

For the compound `Fc1c(F)c(F)c(Br)c(F)c1F`, the result in [1], in experiment [2], in experiment [3], in experiment [4], in [5] and in experiment [7] was inactive. The outcome in [9] and in experiment [8] was inactive.

Consider `O=C(O)CN(CCN(CC(=O)O)CC(=O)O)CCN(CC(=O)O)CC(=O)O`, for which the compound was classed as inactive in [1], in [2], in experiment [3], in experiment [4], in experiment [5] and in experiment [6]. The outcome in experiment [7] and in experiment [8] was inactive.

Turning to `COC(=O)C1=C(C)NC(C)=C(C(=O)OCCN(C)Cc2ccccc2)C1c1cccc([N+](=O)[O-])c1` (stereo not drawn), the compound was called inactive in experiment [1], in experiment [3] and in experiment [5]. The AC50 in [2] is 15.5 µM (active); in [4], 8.22 µM (active); in experiment [6], 26.5 µM (active); in [7] it was 17.9 µM (active); in experiment [8], 25 µM (active).

`COc1ccc(O)cc1`: the outcome in experiment [1], in experiment [2], in experiment [3], in experiment [4], in experiment [5] and in experiment [6] was inactive. Further, the compound was classed as inactive in experiment [7] and in experiment [8].

As to `Sc1nc(S)nc(S)n1`, the outcome in experiment [1], in experiment [2], in experiment [3], in [4], in experiment [5] and in experiment [6] was inactive. Besides, the compound was classed as inactive in experiment [7] and in [8].

`NC(N)=NC(=O)c1nc(Cl)c(N)nc1N`: the call in [1], in experiment [2], in [3], in experiment [5], in experiment [6] and in [7] was inactive. Moreover, the call in experiment [8] was inactive. Further, the AC50 in [4] was 149 µM (active).

As to `O=C(O)COCCN1CCN(C(c2ccccc2)c2ccc(Cl)cc2)CC1` (stereo not drawn), the call in experiment [1], in [2], in experiment [3], in experiment [4], in experiment [5] and in experiment [6] was inactive. Besides, the outcome in [7] and in [8] was inactive.

For `NCCCCCCN`, the result in experiment [1], in experiment [2], in experiment [3], in experiment [4], in [5] and in experiment [7] was inactive. For the same compound, the compound was classed as inactive in experiment [9] and in [8].

In the case of `CC(CCO)CCCC(C)(C)O` (stereo not drawn), the compound was classed as inactive in experiment [1], in [2], in experiment [3], in experiment [4], in [5] and in experiment [6]. The outcome in experiment [7] and in experiment [8] was inactive.

For the compound `CCCC(C)C=O` (stereo not drawn), the outcome in [1], in experiment [2], in [3], in [4], in experiment [5] and in experiment [6] was inactive. The call in experiment [7] and in experiment [8] was inactive.

As to `C=C(C)[C@@H]1CC[C@@H](C)C[C@@H]1O`, the result in experiment [1], in experiment [2], in experiment [3], in experiment [4], in experiment [5] and in experiment [6] was inactive. The outcome in experiment [7] and in experiment [8] was inactive.

Usually AC50 stands for the concentration at which the activity in the assay is half-maximal.
